Laboratory results: PubChem BioAssay (Tox21)
Inconclusive results are not listed. Activity calls are given as the source filed them. Unless noted, calls follow the shape of the dose curve; as a rule, active = well fitted curve in the direction sought with a large enough effect in the repeat runs; inconclusive = weak or mixed curves; inactive = no such curve, though single readings can be large; an effect the other way counts as inactive or inconclusive.

Tests used:
[1] = molecular target: Progesterone receptor (Homo sapiens) (UniProt P06401); experiment: qHTS assay to identify small molecule agonists of the progesterone receptor (PR) signaling pathway (AID 1346784; calls by dose curve; also: nearly all actives have a fitted effect of over 30% in size; also: potency is read from the fitted curve at half-maximal effect)
Chain of Progesterone receptor (Homo sapiens) (P06401 whole entry, looked up): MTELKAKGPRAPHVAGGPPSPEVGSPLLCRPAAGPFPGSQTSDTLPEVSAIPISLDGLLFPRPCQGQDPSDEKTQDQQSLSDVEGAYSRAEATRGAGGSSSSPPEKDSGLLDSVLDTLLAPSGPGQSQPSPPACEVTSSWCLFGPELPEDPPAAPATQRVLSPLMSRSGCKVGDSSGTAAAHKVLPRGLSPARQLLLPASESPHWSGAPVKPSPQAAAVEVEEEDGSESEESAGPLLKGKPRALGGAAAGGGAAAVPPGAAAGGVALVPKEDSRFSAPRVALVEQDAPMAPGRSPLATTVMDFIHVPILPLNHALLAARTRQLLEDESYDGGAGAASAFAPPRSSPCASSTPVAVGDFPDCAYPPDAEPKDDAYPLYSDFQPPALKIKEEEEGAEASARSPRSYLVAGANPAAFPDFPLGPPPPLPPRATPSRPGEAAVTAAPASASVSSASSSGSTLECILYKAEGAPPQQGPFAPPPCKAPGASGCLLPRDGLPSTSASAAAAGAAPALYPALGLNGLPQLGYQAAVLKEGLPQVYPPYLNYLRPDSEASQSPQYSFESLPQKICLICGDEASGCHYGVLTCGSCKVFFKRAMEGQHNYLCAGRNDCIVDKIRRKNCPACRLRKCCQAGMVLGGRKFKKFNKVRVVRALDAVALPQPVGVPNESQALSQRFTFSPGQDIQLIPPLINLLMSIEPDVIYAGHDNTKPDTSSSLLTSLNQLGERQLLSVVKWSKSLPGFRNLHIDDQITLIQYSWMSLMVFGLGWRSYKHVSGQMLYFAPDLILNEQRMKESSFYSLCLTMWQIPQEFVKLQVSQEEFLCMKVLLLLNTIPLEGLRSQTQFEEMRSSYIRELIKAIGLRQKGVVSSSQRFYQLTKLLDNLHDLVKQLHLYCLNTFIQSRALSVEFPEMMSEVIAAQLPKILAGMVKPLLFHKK
Outline: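 Compounds were tested for PR agonism in HEK 293T cells bearing a beta-lactamase gene under UAS control. Treatment lasted 16 hr at 37C; signal came from fluorescence of a FRET substrate.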

[2] = molecular target: Progesterone receptor (Homo sapiens) (UniProt P06401); experiment: qHTS assay to identify small molecule antagonists of the progesterone receptor (PR) signaling pathway (AID 1346795; active = well fitted inhibition curve with a large enough effect in the signal ratio in the repeat runs, not every such curve was filed as active; the % refers to the signal ratio; also: potency is read from the fitted curve at half-maximal effect)
Outline: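 In HEK293T cells bearing the PR-UAS-bla reporter, compound effects on promegestone-driven (1 nM) beta-lactamase expression are assessed after 16 hr using a fluorescent FRET substrate incubated 2 hr at room temperature.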

[3] = qHTS assay to identify small molecule antagonists of the progesterone receptor (PR) signaling pathway - cell viability counter screen (AID 1346798); also: series mostly up to about 92 µM; nearly all actives have a fitted effect of over 50% in size
Outline: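 Following a 4 hr attachment, PR-UAS-bla HEK293T cells in charcoal-stripped FBS medium were exposed to compounds with R5020 for 16 hr; CellTiter-Glo was added and luminescence read after 30 min at room temperature.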

[4] = qHTS assay to identify small molecule antagonists of the TGF-beta/Smad signaling pathway - cell viability counter screen (AID 1346824); also: nearly all actives have a fitted effect of over 50% in size
Outline: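 SBE-bla HEK 293T cells, incubated overnight, then compound plus 0.25 ng/mL TGF-beta1 (stock added) for 5 hr at 37 C. Viability was read in the same wells by CellTiter-Glo luminescence after 30 min at room temperature.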

[5] = qHTS assay to identify small molecule agonists of the TGF-beta/Smad signaling pathway - cell viability counter screen (AID 1346829); also: top concentration of the series differs between compounds; nearly all actives have a fitted effect of over 45% in size
Outline: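 After overnight seating at 37 C and 5% CO2, reporter cells got compounds for 5 hr and FRET substrate for 2 hr; cell viability then came from CellTiter-Glo luminescence.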

[6] = qHTS assay to identify small molecule agonists of the TGF-beta/Smad signaling pathway (AID 1346859; active = well fitted activation curve with a large enough effect in the signal ratio in the repeat runs, not every such curve was filed as active; the % refers to the signal ratio; also: series mostly up to about 77 µM)
Outline: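 Each well held 4,000 SBE-bla HEK 293T cells incubated overnight before compound addition; 5 hr later the cleavable FRET substrate went on for 2 hr at room temperature, and fluorescence was read at two emissions.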

[7] = molecular target: Thyrotropin-releasing hormone receptor (Homo sapiens) (UniProt P34981); experiment: qHTS assay to identify small molecule antagonists of the thyrotropin-releasing hormone receptor (TRHR) signaling pathway (AID 1346877; active = well fitted inhibition curve with a large enough effect in the repeat runs, not every such curve was filed as active; also: series mostly up to about 51 µM)
Chain of Thyrotropin-releasing hormone receptor (Homo sapiens) (P34981 whole entry, looked up): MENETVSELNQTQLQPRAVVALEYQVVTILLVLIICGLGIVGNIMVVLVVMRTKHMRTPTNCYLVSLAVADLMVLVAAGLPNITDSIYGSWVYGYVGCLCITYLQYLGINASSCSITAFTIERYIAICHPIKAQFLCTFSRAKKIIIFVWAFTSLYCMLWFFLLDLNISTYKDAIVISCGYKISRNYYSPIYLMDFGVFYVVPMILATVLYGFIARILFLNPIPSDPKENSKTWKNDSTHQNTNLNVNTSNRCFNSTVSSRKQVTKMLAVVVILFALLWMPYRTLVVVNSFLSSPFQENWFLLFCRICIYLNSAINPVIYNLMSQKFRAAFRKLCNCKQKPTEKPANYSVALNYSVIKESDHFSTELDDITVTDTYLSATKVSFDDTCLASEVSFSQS
Outline: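 TRHR-expressing HEK293 cells were seeded, cultured 18 h at 37 °C, then loaded with calcium dye for 2 h. Compounds were pre-incubated 5 min at room temperature before 1 nM TRH (final) was added, and kinetic fluorescence was recorded for 3 min.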

[8] = molecular target: Thyrotropin-releasing hormone receptor (Homo sapiens) (UniProt P34981); experiment: qHTS assay to identify small molecule agonists of the thyrotropin-releasing hormone receptor (TRHR) signaling pathway (AID 1346891; calls by dose curve; also: series mostly up to about 58 µM)
Outline: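 Screening of agonists relied on calcium signalling in HEK293 cells expressing human TRHR: dye loading 2 h at 37 °C preceded compound addition and a 3-min fluorescence time course.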

[9] = Human pregnane X receptor (PXR) small molecule agonists, qHTS cell viability counter screen (AID 1346977); also: nearly all actives have a fitted effect of over 50% in size; also: potency is read from the fitted curve at half-maximal effect
Outline: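 Tox21 qHTS format; PXR-Luc HepG2, 2,000/well, charcoal-stripped FBS 5%. Cpd exposure 24hr. Read: CellTiter-Fluor fluorescence, multiplexed with luciferase.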

[10] = Caspase-3/7 induction in HepG2 cells by small molecules, qHTS assay (AID 1346978); also: nearly all actives have a fitted effect of over 15% in size
Outline: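 Wild-type HepG2 cells, 2,000/well, settled 5 hr at 37 C and 5% CO2, then compound-treated for 17 hr; caspase-3/7 activity read by luminescent Caspase-Glo 3/7 after 30 min at room temperature.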

[11] = Caspase-3/7 induction in CHO-K1 cells by small molecules, qHTS cell viability counter screen (AID 1346979); also: nearly all actives have a fitted effect of over 35% in size; also: potency is read from the fitted curve at half-maximal effect
Outline: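 CellTiter-Fluor viability check, qHTS format: wild-type CHO-K1, 16hr compound treatment, 1hr reagent incubation, fluorescence read.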

[12] = Caspase-3/7 induction in CHO-K1 cells by small molecules, qHTS assay (AID 1346980); also: nearly all actives have a fitted effect of over 15% in size
Outline: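 Wild-type CHO-K1 cells exposed to compounds for 17hr at 37 C, 5% CO2. Caspase-3/7 activity then measured by Caspase-Glo 3/7 luminescence after 30min at room temperature.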

[13] = Caspase-3/7 induction in HepG2 cells by small molecules, qHTS cell viability counter screen (AID 1346981); also: series mostly up to about 92 µM; nearly all actives have a fitted effect of over 30% in size
Outline: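 Wild-type HepG2 cells (2,000/well) were allowed to settle for 5 hr at 37 C, 5% CO2, then dosed with compounds in DMSO by pin transfer. After 16 hr at 37 C, CellTiter-Fluor was added and fluorescence read 1 hr later.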

[14] = molecular target: Nuclear receptor subfamily 1 group I member 2 (Homo sapiens) (UniProt O75469); experiment: Human pregnane X receptor (PXR) small molecule agonists, qHTS assay (AID 1346982); also: nearly all actives have a fitted effect of over 35% in size; also: potency is read from the fitted curve at half-maximal effect
Chain of Nuclear receptor subfamily 1 group I member 2 (Homo sapiens) (O75469 whole entry, looked up): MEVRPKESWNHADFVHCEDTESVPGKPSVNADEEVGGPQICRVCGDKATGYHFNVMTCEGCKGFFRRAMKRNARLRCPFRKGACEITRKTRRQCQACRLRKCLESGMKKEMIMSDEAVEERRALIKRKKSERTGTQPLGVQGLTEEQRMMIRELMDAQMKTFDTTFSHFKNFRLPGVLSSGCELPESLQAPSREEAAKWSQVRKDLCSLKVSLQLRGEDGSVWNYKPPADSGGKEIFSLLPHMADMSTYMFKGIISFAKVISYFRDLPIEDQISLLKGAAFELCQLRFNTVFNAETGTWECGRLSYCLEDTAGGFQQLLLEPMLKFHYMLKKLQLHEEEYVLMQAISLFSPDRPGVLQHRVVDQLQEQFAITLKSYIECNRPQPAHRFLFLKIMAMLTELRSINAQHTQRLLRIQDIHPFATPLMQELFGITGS
Outline: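 PXR-Luc HepG2 cells (CYP3A4 promoter-driven luciferase) were seeded in medium with 5% charcoal-stripped FBS, left 5 hr at 37 C, then exposed to compounds in DMSO for 24 hr. Luminescence was read after ONE-Glo addition.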

[15] = molecular target: Nuclear receptor subfamily 1 group I member 2 (Rattus norvegicus) (UniProt Q9R1A7); experiment: Rat pregnane X receptor (rPXR) activation by small molecules, qHTS assay (AID 1346983); settings: rPXR luciferase reporter cells, One-Glo luminescence, 24 h; max activation: stronger effect = higher value; also: nearly all actives have a fitted effect of over 20% in size; also: potency is read from the fitted curve at half-maximal effect
Chain of Nuclear receptor subfamily 1 group I member 2 (Rattus norvegicus) (Q9R1A7 whole entry, looked up): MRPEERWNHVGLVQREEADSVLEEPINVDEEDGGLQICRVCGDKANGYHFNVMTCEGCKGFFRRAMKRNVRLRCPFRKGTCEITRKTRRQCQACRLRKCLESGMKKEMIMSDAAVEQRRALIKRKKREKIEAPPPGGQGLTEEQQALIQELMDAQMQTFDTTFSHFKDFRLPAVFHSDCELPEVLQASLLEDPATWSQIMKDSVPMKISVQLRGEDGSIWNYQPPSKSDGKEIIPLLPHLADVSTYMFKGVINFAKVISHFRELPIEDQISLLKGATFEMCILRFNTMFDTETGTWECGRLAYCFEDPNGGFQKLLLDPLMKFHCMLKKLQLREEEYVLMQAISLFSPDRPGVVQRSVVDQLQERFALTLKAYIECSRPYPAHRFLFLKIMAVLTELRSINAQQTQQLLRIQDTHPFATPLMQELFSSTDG
Outline: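 Cell-based rPXR activation assay: rPXR cells, 2,000 per well, rested 5hr at 37 C, then exposed to compounds in DMSO for 24 hr at 37 C. Luciferase activity read by One-Glo luminescence after 30 min at room temperature.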

[16] = molecular target: Nuclear receptor subfamily 1 group I member 2 (Homo sapiens) (UniProt O75469); experiment: CYP3A4 induction through human pregnane X receptor (PXR) by small molecules, qHTS assay (AID 1346984); also: nearly all actives have a fitted effect of over 40% in size
Outline: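 DPX-2 cells (HepG2 co-transfected with PXR and CYP3A4 promoter-luciferase) treated with compounds 24 h at 37C; luciferin-IPA CYP3A4 substrate 3uM final added for 3 h, then One-Glo; luminescence read. qHTS format.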

[17] = molecular target: Cytochrome P450 2D6 (Homo sapiens) (UniProt P10635); experiment: Cytochrome P450 Family 2 Subfamily D Member 6 (CYP2D6) small molecule antagonists: luciferase reporter qHTS assay (AID 1671196); also: nearly all actives have a fitted effect of over 50% in size; also: potency is read from the fitted curve at half-maximal effect
Chain of Cytochrome P450 2D6 (Homo sapiens) (P10635 whole entry, looked up): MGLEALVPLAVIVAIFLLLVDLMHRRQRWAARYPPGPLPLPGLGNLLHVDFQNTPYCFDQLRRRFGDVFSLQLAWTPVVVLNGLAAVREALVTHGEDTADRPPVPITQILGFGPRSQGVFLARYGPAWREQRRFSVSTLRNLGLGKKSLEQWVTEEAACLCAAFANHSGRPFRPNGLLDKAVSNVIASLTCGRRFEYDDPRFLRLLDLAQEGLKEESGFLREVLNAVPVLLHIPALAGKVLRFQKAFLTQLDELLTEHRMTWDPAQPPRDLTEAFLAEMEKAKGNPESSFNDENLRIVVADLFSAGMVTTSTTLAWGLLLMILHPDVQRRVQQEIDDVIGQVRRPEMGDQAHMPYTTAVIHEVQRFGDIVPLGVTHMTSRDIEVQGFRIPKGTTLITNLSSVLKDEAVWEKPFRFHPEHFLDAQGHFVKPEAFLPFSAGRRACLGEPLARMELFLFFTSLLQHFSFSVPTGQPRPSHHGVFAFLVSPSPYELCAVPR
Outline: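 CYP2D6 enzyme–substrate mix was held with compound for 10 min at room temperature, then NADPH regeneration solution was added and the reaction ran 1 h at room temperature. Luciferin product was detected by luminescence after 20 min with detection reagent.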

[18] = molecular target: Cytochrome P450 2C19 (Homo sapiens) (UniProt P33261); experiment: Cytochrome P450 Family 2 Subfamily C Member 19 (CYP2C19) small molecule antagonists: luciferase reporter qHTS assay (AID 1671197); also: series mostly up to about 120 µM; nearly all actives have a fitted effect of over 65% in size
Chain of Cytochrome P450 2C19 (Homo sapiens) (P33261 whole entry, looked up): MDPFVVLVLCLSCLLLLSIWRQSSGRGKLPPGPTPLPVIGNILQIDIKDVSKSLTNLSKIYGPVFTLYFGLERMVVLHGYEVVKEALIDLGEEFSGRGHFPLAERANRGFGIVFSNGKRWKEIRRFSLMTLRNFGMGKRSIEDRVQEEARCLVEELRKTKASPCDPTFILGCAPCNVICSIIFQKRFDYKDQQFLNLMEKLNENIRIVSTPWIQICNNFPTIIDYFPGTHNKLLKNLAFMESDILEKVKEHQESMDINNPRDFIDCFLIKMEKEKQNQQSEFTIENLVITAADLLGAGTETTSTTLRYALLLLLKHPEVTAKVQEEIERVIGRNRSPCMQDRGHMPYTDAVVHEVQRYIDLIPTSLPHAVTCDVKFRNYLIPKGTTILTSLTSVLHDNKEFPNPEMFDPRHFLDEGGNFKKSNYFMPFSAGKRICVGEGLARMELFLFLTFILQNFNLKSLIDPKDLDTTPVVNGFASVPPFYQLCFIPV
Outline: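 Inhibition of CYP2C19 was scored from loss of luminescence in a P450-Glo proluciferin substrate assay, NADPH-started and run 1 h at 37C, with ketoconazole as positive control.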
% is scaled to controls: 0 for no effect and ±100 for the full control effect.

C[N+](C)(C)CCOC(=O)CCC(=O)OCC[N+](C)(C)C
inactive: Potency [1] | Potency [2] | Potency [3] | Potency [4] | outcome [5] | Potency [6] | outcome [7] | Potency [8] | Potency [9] | Potency [10] | Potency [11] | Potency [12] | Potency [13] | Potency [14] | max activation [15] -0.297% | Potency [16] | Potency [17]

CCCCC1=NC2(CCCC2)C(=O)N1Cc1ccc(-c2ccccc2-c2nn[nH]n2)cc1
inactive: Potency [1] | Potency [2] | Potency [3] | Potency [4] | outcome [5] | Potency [6] | Potency [9] | Potency [10] | Potency [12] | Potency [14] | max activation [15] -1.35% | Potency [16] | Potency [17] | Potency [18]
active: Potency [11] 29.8 µM

CCOC(=O)C1=C[C@]2(CC)CCCN3CCc4c(n1c1ccccc41)[C@@H]32
inactive: Potency [1] | Potency [3] | Potency [4] | outcome [7] | Potency [8] | Potency [10] | Potency [12] | Potency [13] | Potency [18]
active: Potency [2] 23.7 µM | Potency [9] 26.6 µM | Potency [14] 2.37 µM | Potency [17] 2.75 µM

C=CCOC(=O)CCC1CCCCC1
inactive: Potency [1] | Potency [2] | Potency [3] | Potency [4] | outcome [5] | Potency [6] | outcome [7] | Potency [8] | Potency [10] | Potency [11] | Potency [12] | Potency [13] | Potency [14] | Potency [17] | Potency [18]

CCC(=O)O[C@]1(C(=O)CCl)[C@@H](C)C[C@H]2[C@@H]3CCC4=CC(=O)C=C[C@]4(C)[C@@]3(F)[C@@H](O)C[C@@]21C
inactive: Potency [2] | Potency [3] | Potency [4] | outcome [5] | Potency [6] | outcome [7] | Potency [8] | Potency [9] | Potency [10] | Potency [11] | Potency [12] | Potency [13]
active: Potency [1] 0.0009 µM | Potency [15] 2.24 µM | Potency [17] 15.5 µM

c1cc(CCCc2ccncc2)ccn1
inactive: Potency [1] | Potency [3] | Potency [4] | outcome [5] | Potency [6] | outcome [7] | Potency [8] | Potency [9] | Potency [10] | Potency [11] | Potency [12] | Potency [13]
active: Potency [2] 54.5 µM | Potency [14] 61.1 µM | Potency [17] 1.78 µM

CC[N+]1(CC)CCC(=C(c2ccccc2)c2ccccc2)C1C (stereo not given)
active: Potency [17] 1.74 µM
inactive: Potency [1] | Potency [2] | Potency [3] | Potency [4] | outcome [5] | Potency [6] | Potency [9] | Potency [10] | Potency [11] | Potency [12] | Potency [13] | Potency [14]

CCC(C)(C)CC
inactive: Potency [1] | Potency [2] | Potency [3] | Potency [4] | outcome [5] | Potency [9] | Potency [10] | Potency [11] | Potency [12] | Potency [13] | Potency [17] | Potency [18]
